Experimental data from PubChem BioAssay (NCATS).
Results filed as inconclusive are left out. Active and inactive are the calls of the source. Calls come from the whole dose curve; as a rule, active = well fitted cell-killing curve with a large enough effect; inconclusive = small, poorly fitted or top-dose-only effect, or effect the other way; inactive = flat fitted curve, though single readings scatter.

Columns and labels:
Test in all cases: Primary qHTS to identify gynecologic anti-cancer compounds using libraries of approved drugs and bioactive compounds (AID 1345084); note: nearly all actives have a fitted effect of over 55% in size
[1] = test system: C33A; details: Gynecologic cancer cell panel viability, ATPlite luminescence, 48 h; series mostly up to 57.5 µM
Summary of the method: (§1)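 ATP-based viability (ATPlite), 1,000 cells/well, 16 h pre-incubation, 48 h compound at 37 C, 5% CO2, 15 min RT before read.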

[2] = test system: CAOV3; details: Gynecologic cancer cell panel viability, ATPlite luminescence, 48 h; series mostly up to 57.5 µM
Summary of the method: as §1

[3] = test system: CASKI; details: Gynecologic cancer cell panel viability, ATPlite luminescence, 48 h; series mostly up to 57.5 µM
Summary of the method: as §1

[4] = test system: Es-2; details: Gynecologic cancer cell panel viability, ATPlite luminescence, 48 h; series mostly up to 57.5 µM
Summary of the method: as §1

[5] = test system: HeLa; details: Gynecologic cancer cell panel viability, ATPlite luminescence, 48 h; series mostly up to 57.5 µM
Summary of the method: as §1

[6] = test system: Hek293T; details: Gynecologic cancer cell panel viability, ATPlite luminescence, 48 h, control line for the selectivity index; series mostly up to 57.5 µM
Summary of the method: as §1

[7] = test system: JEG-3; details: Gynecologic cancer cell panel viability, ATPlite luminescence, 48 h; series mostly up to 57.5 µM
Summary of the method: as §1

[8] = test system: OV90; details: Gynecologic cancer cell panel viability, ATPlite luminescence, 48 h; series mostly up to 57.5 µM
Summary of the method: as §1

[9] = test system: PA-1; details: Gynecologic cancer cell panel viability, ATPlite luminescence, 48 h; series mostly up to 57.5 µM
Summary of the method: as §1

[10] = test system: SKOV3; details: Gynecologic cancer cell panel viability, ATPlite luminescence, 48 h; series mostly up to 57.5 µM
Summary of the method: as §1

[11] = test system: Tov-21-G; details: Gynecologic cancer cell panel viability, ATPlite luminescence, 48 h; series mostly up to 57.5 µM
Summary of the method: as §1

[12] = test system: Tov112D; details: Gynecologic cancer cell panel viability, ATPlite luminescence, 48 h; series mostly up to 57.5 µM
Summary of the method: as §1

Measured: Potency

O=C(/C=C/c1ccc(O)cc1)OC[C@@]1(O)C=C[C@@H]2C(C(=O)O)=CO[C@@H](O[C@@H]3O[C@H](CO)[C@@H](O)[C@H](O)[C@H]3O)[C@@H]21
inactive: [1] | [2] | [3] | [4] | [5] | [6] | [7] | [8] | [9] | [10] | [11] | [12]

CC1CCC2(C)CCC3(C)C(=CCC4C5(C)CCC(O)C(C)(C(=O)O)C5CCC43C)C2C1C (stereo not given)
inactive: [1] | [2] | [3] | [4] | [5] | [6] | [7] | [8] | [9] | [10] | [11] | [12]

Cc1c(F)cc(C(=O)NC2CC2)cc1-c1ccc(C(=O)NCC(C)(C)C)cn1
inactive: [1] | [2] | [3] | [4] | [5] | [6] | [7] | [8] | [9] | [10] | [11] | [12]

COc1cc(Nc2nc3ccccc3nc2NS(=O)(=O)c2cccc(NC(=O)c3ccc(C)c(OC)c3)c2)cc(OC)c1
inactive: [1] | [2] | [3] | [4] | [5] | [6] | [7] | [8] | [9] | [10] | [11] | [12]

CCC(C)/C=C(C)/C=C/C1=CC2=C(Cl)C(=O)C(C)(OC(C)=O)C(=O)C2=CN1CCCCC(N)C(=O)O (stereo not given)
inactive: [1] | [2] | [3] | [4] | [5] | [6] | [7] | [8] | [9] | [10] | [11] | [12]

COc1c2cc(c(O)c1OC)CCCCC(O)CCc1ccc(O)c-2c1 (stereo not given)
inactive: [1] | [2] | [3] | [4] | [5] | [6] | [7] | [8] | [9] | [10] | [11] | [12]

COc1ccc(CC(NC(C)=O)C(=O)O)cc1 (stereo not given)
inactive: [1] | [2] | [3] | [4] | [5] | [6] | [7] | [8] | [9] | [10] | [11] | [12]

C[C@@H]1O[C@@H](O[C@H]2[C@@H]3C=CO[C@@H](O[C@@H]4O[C@H](CO)[C@@H](O)[C@H](O)[C@H]4O)[C@@H]3[C@@]3(CO)O[C@@H]23)[C@H](O)[C@H](OC(=O)/C=C/c2ccc(O)cc2)[C@H]1OC(=O)/C=C/c1ccc(O)cc1
inactive: [1] | [2] | [3] | [4] | [5] | [6] | [7] | [8] | [9] | [10] | [11] | [12]

O=C(c1c2ccccc2cc2ccccc12)N1CCC(N2CCC[C@@H](C(=O)N3CCOCC3)C2)CC1
inactive: [1] | [2] | [3] | [4] | [5] | [6] | [7] | [8] | [9] | [10] | [11] | [12]

CSC(=O)OCC1=C[C@@H]2OC(=O)C3=CO[C@@H](O[C@@H]4O[C@H](CO)[C@@H](O)[C@H](O)[C@H]4O)[C@H]1[C@@H]32
inactive: [1] | [2] | [3] | [4] | [5] | [6] | [7] | [8] | [9] | [10] | [11] | [12]

O=C(/C=C/c1ccc(O)c(O)c1)O[C@H]1[C@@H]2C=CO[C@@H](O[C@@H]3O[C@H](CO)[C@@H](O)[C@H](O)[C@H]3O)[C@@H]2[C@@]2(CO)O[C@@H]12
inactive: [1] | [2] | [3] | [4] | [5] | [6] | [7] | [8] | [9] | [10] | [11] | [12]

COC(=O)C1=COC(OC2OC(CO)C(O)C(O)C2O)C2C(COC(=O)/C=C/c3ccc(O)cc3)C(O)C(O)C12 (stereo not given)
inactive: [1] | [2] | [3] | [4] | [5] | [6] | [7] | [8] | [9] | [10] | [11] | [12]

COc1cc(/C=C/C(=O)OC[C@H]2O[C@@H](OC3OC=C(C(=O)O)C4C(O)CC(C)(O)C34)[C@H](O)[C@@H](O)[C@@H]2O)cc(OC)c1O (stereo not given in full)
inactive: [1] | [2] | [3] | [4] | [5] | [6] | [7] | [8] | [9] | [10] | [11] | [12]

OC[C@@]1(O)CO[C@H](OC[C@H]2O[C@@H](OCCc3ccccc3)[C@H](O)[C@@H](O)[C@@H]2O)[C@@H]1O
inactive: [1] | [2] | [3] | [4] | [5] | [6] | [7] | [8] | [9] | [10] | [11] | [12]

OC[C@H]1O[C@@H](OC[C@H]2O[C@@H](OCc3ccccc3)[C@H](O)[C@@H](O)[C@@H]2O)[C@H](O)[C@@H](O)[C@@H]1O
inactive: [1] | [2] | [3] | [4] | [5] | [6] | [7] | [8] | [9] | [10] | [11] | [12]
